# Data taken from PubChem BioAssay (NCATS).
# Records with an inconclusive call do not appear. Calls of active or inactive are those of the source. Unless noted, calls follow the shape of the dose curve; as a rule, active = well fitted curve in the direction sought with a large enough effect; inconclusive = small, poorly fitted or top-dose-only effect, or another doubt; inactive = no such curve, though single readings can be large; an effect the other way counts as inactive or inconclusive.
# Experiments:
# [1] = P-glycoprotein substrates identified in KB-8-5-11 adenocarcinoma cell line, qHTS therapeutic library screen (AID 1346987); also: nearly all actives have a fitted effect of over 65% in size; also: potency is read from the fitted curve at half-maximal effect
# In short: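 KB-8-5-11, a colchicine-selected P-gp-overexpressing KB-3-1 subline, was grown without colchicine for the assay. Cells were seeded at 500 cells/well, dosed in concentration-response and incubated 72 h at 37 degree C, 5% CO2. Viability was read by CellTiter-Glo luminescence.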
# [2] = Primary qHTS for inhibitors of nuclear receptor binding SET domain protein 2 (NSD2) in an isogenic RCH-ACV NSD2 p.E1099K mutant (9B) (AID 1645876); also: nearly all actives have a fitted effect of over 70% in size; also: potency is read from the fitted curve at half-maximal effect
# [3] = Primary qHTS for inhibitors of nuclear receptor binding SET domain protein 2 (NSD2) in an RCH-ACV wild type WT cells (2C) (AID 1645877); also: nearly all actives have a fitted effect of over 70% in size; also: potency is read from the fitted curve at half-maximal effect
# [4] = system: HEK293; test: Cytotoxic Profiling of Annotated Libraries Using Quantitative High-Throughput Screening (AID 1296008); settings: Five cell lines viability, CellTiter-Glo ATP luminescence, 48-72 h; max response: stronger effect = lower value; also: nearly all actives have a fitted effect of over 60% in size; also: potency is read from the fitted curve at half-maximal effect; as to max response: % is scaled to controls: 0 for no effect and ±100 for the full control effect
# In short: (§1)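 Cells exposed to compounds for 48 or 72 hr at 37 degrees Celsius. Viability read as ATP-coupled luminescence with CellTiter-Glo after 10 min at room temperature.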
# [5] = system: KB-3-1; test: as above; settings: Five cell lines viability, CellTiter-Glo ATP luminescence, 48-72 h; max response: stronger effect = lower value
# In short: as §1
# [6] = system: HeLa; test: Primary qHTS to identify gynecologic anti-cancer compounds using libraries of approved drugs and bioactive compounds (AID 1345084); settings: Gynecologic cancer cell panel viability, ATPlite luminescence, 48 h; series mostly up to 57.5 µM; also: nearly all actives have a fitted effect of over 55% in size; also: potency is read from the fitted curve at half-maximal effect
# In short: (§2)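 ATP-based viability (ATPlite), 1,000 cells/well, 16 h pre-incubation, 48 h compound at 37 C, 5% CO2, 15 min RT before read.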
# [7] = system: SKOV3; test: as above; settings: Gynecologic cancer cell panel viability, ATPlite luminescence, 48 h; series mostly up to 57.5 µM
# In short: as §2
# [8] = system: Zika virus NS2B-NS3 protease (unlinked complex); test: Primary screen GU Rhodamine qHTS for Zika virus inhibitors: Unlinked NS2B-NS3 protease assay (AID 1347159); also: % is scaled to controls: 0 for no effect and ±100 for the full control effect; nearly all actives have a fitted effect of over 60% in size
# In short: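 Noncovalent NS2B hydrophilic domain/NS3 protease complex (25 nM final) in 10 mM Tris-HCl pH 8.0, 0.01% Tween 20, preincubated 15 min with compounds (up to 114 microM), then 1.5 microM Rhodamine110 substrate. Fluorescence change over 15 min fitted to 4-parameter Hill.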
# [9] = biological target: Cytochrome P450 2D6 (Homo sapiens) (UniProt P10635); test: Cytochrome P450 family 2 subfamily D member 6 (CYP2D6) small molecule antagonists: luciferase biochemical (cell-free) qHTS assay (AID 1645840; active = well fitted curve in the direction sought with a large enough effect in the repeat runs; an effect the other way counts as inactive or inconclusive; also: % is scaled to controls: 0 for no effect and ±100 for the full control effect; nearly all actives have a fitted effect of over 55% in size)
# In short: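 P450-Glo luminescent screen: recombinant CYP2D6 enzyme–proluciferin substrate mix preincubated with compound 10 min at room temperature, then NADPH regeneration added for 1 h at room temperature. Detection reagent added for 20 min; luciferin light read as relative luminescence units.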
# [10] = biological target: Cytochrome P450 2C9 (Homo sapiens) (UniProt P11712); test: Cytochrome P450 family 2 subfamily C member 9 (CYP2C9) small molecule antagonists: luciferase biochemical (cell-free) qHTS assay (AID 1645842; active = well fitted curve in the direction sought with a large enough effect in the repeat runs; an effect the other way counts as inactive or inconclusive; also: potency is read from the fitted curve at half-maximal effect; nearly all actives have a fitted effect of over 55% in size)
# In short: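 Luminescence, after 20 min with luciferin detection reagent, reflected CYP2C9 turnover during a 1 h NADPH-driven reaction at 37C. Enzyme-substrate mix contained 0.4% bovine serum albumin and was preincubated with compound 10 min at room temperature.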
# [11] = P-glycoprotein substrates identified in KB-3-1 adenocarcinoma cell line, qHTS therapeutic library screen (AID 1346986); also: nearly all actives have a fitted effect of over 60% in size
# In short: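 KB-3-1 parental and colchicine-selected P-gp-overexpressing KB-8-5-11 cells (colchicine omitted during assay), 500 cells/well, dosed in dose-response for 72 h at 37 °C; CellTiter-Glo luminescence. Cytotoxic: curve class -1.1 to -2.4, max response >50%, AC50 < 10 uM.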
# [12] = system: HACAT; test: qHTS assay to identify novel small-molecules to repurpose for Merkel cell carcinoma treatment (AID 1296009); settings: MCC and control cell lines, CellTiter-Glo viability, 72 h; at 44.8 µM (top of the series) unless noted; also: nearly all actives have a fitted effect of over 60% in size
# In short: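 Cells were treated for 72 hr at 37 degree celsius with compounds in 8- or 11-point dose response. Viability was read by CellTiter-Glo luminescence, normalized to no-cell (cytotoxicity) and DMSO controls.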
# [13] = qHTS drug screen for cell cycle checkpoint inhibitors in PARPi-resistant BRCA-mutant ovarian cancer cell lines. (AID 1963452; calls by dose curve); settings: PEO1/OlaR viability, CellTiter-Glo luminescence, 96 h, stronger effect = lower value
# In short: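 PEO1, PEO4 and PEO1/OlaR ovarian cancer cells, 600 per well, exposed 96 h at 37C to a dilution series. Viability read by CellTiter-Glo luminescence, normalized to DMSO and empty wells; activity summarized as Z-AUC.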
# [14] = biological target: Catechol O-methyltransferase (Homo sapiens) (UniProt P21964); test: Confirmatory Screen for Target Class Profiling of Small Molecule Inhibitors of Methyltransferases (AID 1745852); settings: MTase-Glo luminescence, SAH detection, recombinant enzyme; measured here: COMT max response; stronger effect = lower value; as to activity change, negative = inhibition: % is scaled to controls: 0 for no effect and ±100 for the full control effect
# [15] = biological target: Guanidinoacetate N-methyltransferase (Homo sapiens) (UniProt Q14353); test: as above; settings: activity change, negative = inhibition: at 57.3 µM (top of the series) unless noted
# [16] = biological target: Nicotinamide N-methyltransferase (Homo sapiens) (UniProt P40261); test: as above; settings: MTase-Glo luminescence, SAH detection, recombinant enzyme; measured here: NNMT max response; stronger effect = lower value
# [17] = biological target: Phenylethanolamine N-methyltransferase (Homo sapiens) (UniProt P11086); test: as above; settings: MTase-Glo luminescence, SAH detection, recombinant enzyme; measured here: PNMT max response; stronger effect = lower value
# [18] = measured here: PEO1 parental Z-AUC
# Chain of Cytochrome P450 2C9 (Homo sapiens) (P11712 whole entry, looked up): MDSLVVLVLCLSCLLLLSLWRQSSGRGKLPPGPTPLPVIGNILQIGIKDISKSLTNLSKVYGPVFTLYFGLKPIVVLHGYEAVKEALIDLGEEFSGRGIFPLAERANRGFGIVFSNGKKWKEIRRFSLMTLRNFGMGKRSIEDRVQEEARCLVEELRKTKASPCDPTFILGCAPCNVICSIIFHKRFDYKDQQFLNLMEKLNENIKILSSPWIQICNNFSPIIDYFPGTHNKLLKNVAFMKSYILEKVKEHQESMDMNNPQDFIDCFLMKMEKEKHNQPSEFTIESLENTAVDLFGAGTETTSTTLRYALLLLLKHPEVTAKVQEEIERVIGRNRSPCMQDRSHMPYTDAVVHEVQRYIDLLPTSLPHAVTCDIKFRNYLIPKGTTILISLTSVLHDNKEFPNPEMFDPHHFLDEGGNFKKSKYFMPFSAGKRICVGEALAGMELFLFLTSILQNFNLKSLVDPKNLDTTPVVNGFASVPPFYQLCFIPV
# Chain of Nicotinamide N-methyltransferase (Homo sapiens) (P40261 whole entry, looked up): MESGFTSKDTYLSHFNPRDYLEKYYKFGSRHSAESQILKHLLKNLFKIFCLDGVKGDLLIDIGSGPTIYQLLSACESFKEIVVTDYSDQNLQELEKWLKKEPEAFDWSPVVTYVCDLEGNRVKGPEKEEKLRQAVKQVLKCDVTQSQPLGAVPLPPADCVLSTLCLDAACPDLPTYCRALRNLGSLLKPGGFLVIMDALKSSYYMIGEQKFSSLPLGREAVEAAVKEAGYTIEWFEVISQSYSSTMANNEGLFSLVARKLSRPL
# Chain of Phenylethanolamine N-methyltransferase (Homo sapiens) (P11086 whole entry, looked up): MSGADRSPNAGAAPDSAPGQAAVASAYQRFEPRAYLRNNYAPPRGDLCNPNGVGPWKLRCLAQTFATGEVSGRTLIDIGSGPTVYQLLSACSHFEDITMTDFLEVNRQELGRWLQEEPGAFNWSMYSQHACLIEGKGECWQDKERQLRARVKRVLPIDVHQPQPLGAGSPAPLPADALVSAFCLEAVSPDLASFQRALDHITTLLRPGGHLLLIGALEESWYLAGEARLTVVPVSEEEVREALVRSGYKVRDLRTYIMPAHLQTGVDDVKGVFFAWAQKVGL
# Chain of Catechol O-methyltransferase (Homo sapiens) (P21964 whole entry, looked up): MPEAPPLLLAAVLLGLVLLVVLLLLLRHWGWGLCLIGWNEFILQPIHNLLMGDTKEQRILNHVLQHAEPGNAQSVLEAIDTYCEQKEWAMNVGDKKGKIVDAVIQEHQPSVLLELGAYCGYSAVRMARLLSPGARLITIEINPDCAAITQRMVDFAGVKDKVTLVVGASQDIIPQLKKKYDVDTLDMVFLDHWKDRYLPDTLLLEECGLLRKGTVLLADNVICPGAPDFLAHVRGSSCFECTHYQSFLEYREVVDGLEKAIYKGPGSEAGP
# Chain of Cytochrome P450 2D6 (Homo sapiens) (P10635 whole entry, looked up): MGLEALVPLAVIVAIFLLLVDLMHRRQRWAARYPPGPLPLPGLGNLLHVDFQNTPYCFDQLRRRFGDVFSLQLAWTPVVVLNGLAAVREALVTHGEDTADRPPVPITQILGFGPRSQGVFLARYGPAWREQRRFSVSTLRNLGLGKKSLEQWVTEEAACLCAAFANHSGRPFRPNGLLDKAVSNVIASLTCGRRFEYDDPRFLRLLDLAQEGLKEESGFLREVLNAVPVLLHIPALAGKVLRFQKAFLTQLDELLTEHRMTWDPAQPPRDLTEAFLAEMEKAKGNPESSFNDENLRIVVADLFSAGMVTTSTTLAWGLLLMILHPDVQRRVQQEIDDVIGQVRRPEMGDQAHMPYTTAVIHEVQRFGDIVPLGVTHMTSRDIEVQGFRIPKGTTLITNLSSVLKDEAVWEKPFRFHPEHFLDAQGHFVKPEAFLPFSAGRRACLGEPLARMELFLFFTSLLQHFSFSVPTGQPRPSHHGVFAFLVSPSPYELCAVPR
structure (smiles),measurement,setting,value
C[C@@H]1O[C@@H](O[C@H]2CC[C@@]3(C)C(CC[C@@H]4C3CC[C@]3(C)[C@@H](C5=CC(=O)OC5)CC[C@]43O)C2)[C@H](O[C@@H]2O[C@H](CO)[C@@H](O)[C@H](O)[C@H]2O)[C@H](O)[C@H]1O (some centres undefined),Potency,[1],0.485 µM (active)
same,Potency,[2],0.171 µM (active)
same,Potency,[3],483 nM (active)
same,Potency,[4],0.485 µM (active)
same,Potency,[5],0.862 µM (active)
same,Potency,[6],1.26 µM (active)
same,Potency,[7],2.24 µM (active)
COc1cccc(NCC(F)Cn2c3ccc(Br)cc3c3cc(Br)ccc32)c1 (centres undefined),Potency,[1],14.6 µM (active)
same,Potency,[8],inactive
same,Potency,[9],inactive
same,Potency,[10],7.56 µM (active)
same,Potency,[3],20500 nM (active)
same,Potency,[4],13 µM (active)
same,Potency,[5],18.4 µM (active)
same,Potency,[6],inactive
same,Potency,[7],14.1 µM (active)
CC1=CC2/C=C(\C)CCC(O)C(O)/C=C/C(=O)C23C(=O)NC(CC(C)C)C3C1C (centres undefined),Potency,[8],inactive
same,Potency,[2],2.24 µM (active)
same,Potency,[3],2000 nM (active)
same,Potency,[4],2.82 µM (active)
Cc1cccc(NC(=O)c2ccc(C(F)(F)F)cc2C(=O)O)n1,Potency,[11],inactive
same,Potency,[1],inactive
same,Potency,[8],inactive
same,Potency,[2],inactive
same,Potency,[3],inactive
same,outcome,[12],inactive
CC(=O)OC[C@]12C[C@H](OC(C)=O)C(C)=C[C@H]1O[C@@H]1[C@H](O)[C@@H](O)[C@@]2(C)[C@]12CO2,Potency,[1],0.904 µM (active)
same,Potency,[8],inactive
same,Potency,[2],0.101 µM (active)
same,Potency,[3],89.8 nM (active)
same,Potency,[5],0.18 µM (active)
CC[C@H]1/C=C\C=C/C[C@@H](C)[C@H](O)[C@@](C)(O)C(=O)[C@@H](C)[C@H](O)[C@@H](C)C(=O)[C@@H](C)[C@H](O)[C@@H](C)/C=C\C(=O)O[C@@H]2[C@H](C)[C@H](CC1)O[C@]1(CC[C@H](C)[C@H](C[C@@H](C)O)O1)[C@H]2C,Potency,[2],0.742 µM (active)
same,Potency,[3],332 nM (active)
same,Z-AUC,[13],0.274 (inactive)
same,Z-AUC,[13]; [18],-2.84
same,Z-AUC,[13]; measured here: PEO4 Z-AUC,-2.81
same,max response,[4],-112% (inactive)
CC(C)C(=O)O[C@H]1[C@@H]2[C@H](C)C(=O)O[C@@H]2C[C@@H](C)[C@@H]2C=CC(=O)[C@]21C,Potency,[1],16.1 µM (active)
same,Potency,[8],inactive
same,Potency,[2],3.58 µM (active)
same,Potency,[3],2840 nM (active)
same,Potency,[4],9.04 µM (active)
C/C1=C/[C@@H](C)C/C=C/[C@H]2[C@@H]3O[C@]3(C)[C@@H](C)[C@H]3[C@H](Cc4c[nH]c5ccccc45)NC(=O)[C@]32C(=O)/C=C\C(=O)[C@@H]1O,Potency,[8],inactive
same,Potency,[2],3.99 µM (active)
same,Potency,[3],502 nM (active)
same,Potency,[5],7.96 µM (active)
same,Potency,[6],inactive
CC(C)OC(=O)c1ccnc2cc(C(OCCN3CCCCC3)c3ccccc3Cl)sc12 (centres undefined),Potency,[1],20.6 µM (active)
same,Potency,[2],14.5 µM (active)
same,Potency,[3],18300 nM (active)
same,activity,[14],3.41%
same,"activity change, negative = inhibition",[15],8.86%
same,activity,[16],-30.3%
same,activity,[17],-6.38%
same,outcome,[12],inactive
same,Potency,[6],inactive
same,Potency,[7],inactive
Cc1sc2c(c1C)C(c1ccc(Cl)cc1)=N[C@@H](CC(=O)Nc1ccc(O)cc1)c1nnc(C)n1-2,Potency,[2],0.0615 µM (active)
same,Potency,[3],69 nM (active)
same,Z-AUC,[13],-0.583 (inactive)
same,Z-AUC,[13]; [18],-0.325
same,Z-AUC,[13]; measured here: PEO4 Z-AUC,-0.491
same,Potency,[4],0.39 µM (active)
same,outcome,[12],inactive [at 9.27 µM]
same,Potency,[7],0.562 µM (active)
C=C(CO)[C@@]12O[C@@H]1[C@@]1(C)C(=CC2=O)CC[C@@H](O)[C@@H]1C,Potency,[1],13 µM (active)
same,Potency,[8],inactive
same,Potency,[2],12.9 µM (active)
same,Potency,[3],12900 nM (active)
same,Potency,[4],23.1 µM (active)
same,outcome,[12],inactive
same,Potency,[6],inactive
COc1ccc(C23CCC(=O)C=C2N(C)CC3)cc1OC (centres undefined),Potency,[1],inactive
same,Potency,[8],inactive
same,Potency,[2],inactive
same,Potency,[3],inactive
same,max response,[4],-6.12% (inactive)
same,max response,[5],-13% (inactive)
same,Potency,[7],25.1 µM (active)
